Screening results as filed in PubChem.
This excerpt belongs to a sample that is enriched for hits.
TDP1 cell CPT: DT40-hTDP1 cell growth loss with CPT; chicken DT40 Tdp1-/-;hTDP1 cells + 20 nM CPT, ATP luminescence, 48 h; 12% of 420,000 active; Potency, µM (doses to about 46.2 µM), usual class: inhibitors; note: nearly all actives have a fitted effect of over 55% in size
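Cell growth measured by CellTiter-Glo luminescence after a minimum 48 h, 37 C compound exposure with 20 nM CPT in Tdp1-knockout DT40 cells stably expressing hTDP1, seeded 400/well; qHTS titration format.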
HT1080-NT tox: kills 2HG-producing HT-1080-NT fibrosarcoma cells; HT-1080-NT fibrosarcoma viability, CellTiter-Glo ATP luminescence, 48 h; Potency, µM (titrated, usually from 46.1 µM), usual class: cytotoxic; 1.6% of 360,000 active; AID 686970;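 note: NT is the 2HG producing partner of a matched IDH1 knockdown line; nearly all actives have a fitted effect of over 55% in size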
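HT-1080-NT fibrosarcoma cells (2HG-overproducing), 750 cells/well in RPMI with 5% FBS, dosed after 2 h and incubated 48 h at 37C. CellTiter-Glo luminescence normalized to DMSO and no-cell wells; concentration-response curves fitted and classed.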
IL1B secr inh: blocks inflammasome-driven IL-1 beta release. THP-1 LPS/ATP IL-1B secretion, AlphaLISA, 16 h; active compounds read low. activity change, % at 57.5 µM. AID 743279. 4.7% of 360,000 active; in the data active = activity change below about -50%; inconclusive = mostly about -30% to -49%
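Secreted IL-1B measured by AlphaLISA bead assay after 16 h compound exposure of THP-1 cells; compounds (final up to 57.5 uM) added 1 h before LPS (250 ng/mL) and ATP (1.25 mM) stimulation; lower signal means less secretion.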
DT40 TDP1 no CPT: qHTS for Inhibitors of human tyrosyl-DNA phosphodiesterase 1 (TDP1): qHTS in cells in absence of CPT; DT40 Tdp1-/- hTDP1 cells, no CPT, ATP luminescence, 48 h; Potency, µM (series often up to 46.2 µM), hits mostly inhibitors; 15% of 420,000 active; AID 686978, 2013; note: nearly all actives have a fitted effect of over 55% in size
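Readout: luminescence from CellTiter-Glo after 30 min in the dark at RT. Cells: DT40 Tdp1-/- with stable hTDP1, 400/well. Exposure: compounds alone, ≥48 hr, 37 °C.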
HT1080 IDH1KD tx: kills HT-1080 cells with IDH1 knockdown | Potency, µM (highest dose often 46.1 µM), actives largely listed as cytotoxic | AID 686971 | HT-1080 IDH1 knockdown viability, ATP luminescence, 48 h | 2% of 360,000 active
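In this qHTS, HT-1080 cells depleted of IDH1 are exposed for 48 h at 37 °C to compound titrations. Toxicity is scored from CellTiter-Glo luminescence, with DMSO as full viability and medium alone as none.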
ALOX12 inh: ALOX12 (human) lipoxygenase inhibition; Potency, µM (titrated, usually from 108 µM), hits mostly inhibitors; purified 12hLO, xylenol orange hydroperoxide absorbance; P18054; 1.1% of 580,000 active; AID 1671190
Target sequence (P18054 whole entry, looked up): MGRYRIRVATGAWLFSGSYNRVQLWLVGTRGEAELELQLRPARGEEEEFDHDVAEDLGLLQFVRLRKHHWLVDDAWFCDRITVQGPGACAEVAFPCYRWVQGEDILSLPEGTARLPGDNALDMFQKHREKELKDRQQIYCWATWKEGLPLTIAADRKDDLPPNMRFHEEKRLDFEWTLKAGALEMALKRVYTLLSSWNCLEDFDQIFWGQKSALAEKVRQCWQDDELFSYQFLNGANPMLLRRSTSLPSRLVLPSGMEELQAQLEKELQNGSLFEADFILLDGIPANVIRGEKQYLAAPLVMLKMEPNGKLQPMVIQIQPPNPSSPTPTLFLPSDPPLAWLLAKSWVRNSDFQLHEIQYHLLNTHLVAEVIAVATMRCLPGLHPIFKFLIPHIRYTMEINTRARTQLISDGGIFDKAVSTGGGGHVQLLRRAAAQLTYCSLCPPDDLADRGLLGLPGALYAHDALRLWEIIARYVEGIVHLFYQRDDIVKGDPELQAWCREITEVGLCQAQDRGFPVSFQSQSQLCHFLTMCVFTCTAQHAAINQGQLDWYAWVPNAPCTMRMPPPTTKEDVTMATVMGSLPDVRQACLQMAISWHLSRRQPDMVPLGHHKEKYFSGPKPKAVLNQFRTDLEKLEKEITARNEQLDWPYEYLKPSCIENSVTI
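Hydroperoxide product was detected by ferrous iron/xylenol orange as the 573 to 405 nm absorbance ratio. Arachidonic acid at 40 uM (final) was turned over for 30 min at room temperature by 150 nM human 12hLO, pH 7.0 Hepes buffer, after 15 min compound preincubation.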
A number is an active result; – = inactive; ? = inconclusive; · = no result shown; [ ] = remark or other dose. Unless noted, calls come from the whole dose curve; as a rule, active = well fitted curve in the direction sought with a large enough effect; inconclusive = small, poorly fitted or top-dose-only effect, or another doubt; inactive = no such curve, though single readings can be large; an effect the other way counts as inactive or inconclusive.

SMILES | TDP1 cell CPT | HT1080-NT tox | IL1B secr inh | DT40 TDP1 no CPT | HT1080 IDH1KD tx | ALOX12 inh
Cc1cc(C)c(O)c(CN(C)Cc2cc(Cl)cc(Cl)c2O)c1 | ? | ? | -90.3 | 16.4µM | ? | 39.8µM
CC(=O)NC12CC3CC4C5CC(CC41)CC2C5C3 | · | · | · | · | · | –
CC[C@]12c3[nH]c4cc(-c5ccco5)ccc4c3CCN1C(=O)[C@@H](CC(=O)NCc1ccc(OC)c(OC)c1)C[C@@H]2C(=O)N1CCN(C(=O)C2CC2)CC1 | ? | – | ? | ? | – | ?
COC(=O)c1ccc(/C=C2\SC(=S)N(CCCC(=O)NCCCN3CCOCC3)C2=O)cc1 | ? | ? | – | 23µM | ? | ?
COc1ccccc1-c1cc(NC=O)c2ncc(-c3cccc(C(F)(F)F)c3)n2c1 | ? | – | – | 18.4µM | – | –
NS(=O)(=O)c1ccc(CCNC(=O)CN2CCN(c3cccc(Cl)c3)CC2)cc1 | 18µM | – | – | 16µM | – | –
COc1ccc2oc(=O)c(S(=O)(=O)N3CCC(C)CC3)cc2c1 | · | · | · | · | · | –
COc1cccc(N=c2oc3ccc(OC)cc3cc2-c2nc3ccccc3[nH]2)c1 | ? | – | – | ? | ? | –
CCCNC(=S)Nc1ccc(Cl)cc1Cl | – | – | – | – | – | ?
COc1ccc(-c2nc3cc(C)c(Br)c(C)n3c2Cc2ccccc2)cc1OC | ? | – | – | ? | – | ?
Cc1nsc2nc3c(F)c(F)c(F)c(F)c3cc12 | ? | – | -97 | ? | ? | –
CN1CCN(c2ncnc3ccc(-c4ccccc4Cl)cc23)CC1 | 16.4µM | · | · | 20.6µM | · | –
CCc1ccccc1NC(=O)C(=O)c1c[nH]c2ccccc12 | · | · | · | · | · | –
CN1CCN(c2ncnc3sc4c(c23)CCN(Cc2ccco2)C4)CC1 | · | · | · | · | · | –
FC(F)(F)c1ccc(Nc2nnnc3ccccc23)cc1 | ? | – | – | 3.66µM | – | –
COC(=O)c1ccc(/C=N/OCc2cc(C(C)=O)ccc2OC)cc1 | · | · | · | · | · | –
COc1ccc(-c2cc(N3CCCC(NC(=O)Cc4ccc(OC)c(OC)c4)C3)n[nH]2)cc1 (stereo not drawn) | · | · | · | · | · | –
CNC(=O)N1CCC(C2CCN(C(=O)CCc3cccc(OC)c3)C2)CC1 (stereo not drawn) | · | · | · | · | · | –
Cc1ccc(CN2CCSc3ccc(C(=O)NC4CCN(Cc5ccccc5)CC4)cc32)cc1 | 7.31µM | – | -81.8 | 8.2µM | – | –
CNCc1cc2ccc(C)cc2[nH]c1=O | 16µM | – | – | ? | – | –
CCCCNc1c(-c2ccc(OC)c(SC3CCCCC3)c2)nc2cnccn12 | ? | ? | -70 | ? | ? | ·
COc1ccc(C2c3c(ncn(Cc4ccco4)c3=N)Oc3ccc4ccccc4c32)cc1 (stereo not drawn) | ? | 21µM | -77 | 16µM | ? | ?
COCC(C)NC(=O)C1CCN(Cc2ccc(F)cc2)CC1 (stereo not drawn) | · | · | · | · | · | –
COC(=O)c1ccc2c(=O)n(Cc3ccc(C(=O)NC(C)C)cc3)c(=S)[nH]c2c1 | ? | – | – | 23.1µM | – | –
CN1CCN(C(=O)C2=C[C@H](c3ccc(C(F)(F)F)cc3)C[C@H](OCc3ccc(CO)cc3)O2)CC1 | 23.1µM | – | – | ? | – | –
SMILES | TDP1 cell CPT | HT1080-NT tox | IL1B secr inh | DT40 TDP1 no CPT | HT1080 IDH1KD tx | ALOX12 inh
COc1ccc(CN(C)CC(=O)Nc2ccc(Cl)cc2C(F)(F)F)c(OC)c1 | 21µM | – | – | 16µM | – | –
CCOC(=O)C1(CCc2ccccc2)CCN(C2Cc3ccccc3C2)CC1 | ? | – | – | ? | – | –
CCOC(=O)c1ccc(N2CSC3=C(C#N)C(c4cccs4)CC(=O)N3C2)cc1 (stereo not drawn) | – | – | – | – | ? | 17.8µM
Cc1ccc(C(=O)Nc2ccc3nc(SCC(=O)N4CCc5ccccc54)sc3c2)cc1 | ? | · | · | ? | · | –
CCn1ccc(C(=O)NCc2cccnc2N(C)CCc2ccccn2)n1 | · | · | · | · | · | –
Cc1ccc2cc(CCNS(=O)(=O)c3ccc(Br)cc3)c(=O)[nH]c2c1C | ? | – | – | 23µM | – | –
Cc1ccc(S(=O)(=O)c2nc(Nc3ccccc3N3CCOCC3)sc2Cl)cc1 | ? | – | – | ? | – | ?
O=C(CCl)N1c2ccccc2Oc2ccc3ccccc3c21 | 5.17µM | ? | ? | 1.46µM | 16.4µM | ?
O=C(C[C@H]1C[C@H](C(=O)N2CCOCC2)[C@@]2(CCC3CCCC3)c3[nH]c4cc(-c5ccco5)ccc4c3CCN2C1=O)NCCC1=CCCCC1 | ? | – | ? | 21µM | – | ·
CCCN1C(=O)c2cc(C(=O)NCc3ccccc3OC)nn2CC1(C)C(=O)NC1CCCC1 (stereo not drawn) | · | · | · | · | · | –
CN(C)CCNc1ncnc2c1cnn2-c1cccc(Cl)c1 | ? | · | · | ? | · | –
Cc1ccc(-c2cn(-c3cccc(Cl)c3)c(S(=O)(=O)CC(=O)Nc3cccc(C)c3)n2)cc1 | 16µM | · | · | ? | · | –
C/C(=N\NC(=O)c1c([N+](=O)[O-])c(C)nn1C)c1ccc(NC(=O)c2ccc(C)o2)cc1 | – | – | – | – | – | –
Cc1ccc(-c2ccc(/C=N/N3C(=O)C4C5C=CC(CC5)C4C3=O)o2)c([N+](=O)[O-])c1 (stereo not drawn) | 18µM | – | – | ? | – | –
Cc1ccc(OCc2nc(C#N)c(NCc3ccc4c(c3)OCO4)o2)cc1 | ? | – | -64 | ? | – | ?
Cc1nc(C)c(C(=O)NC2CCc3nn(CC4CC4)c(=O)n3CC2)s1 (stereo not drawn) | · | · | · | · | · | –
Cn1c(NCCCO)nc2c1c(=O)n(Cc1ccc(Br)cc1)c(=O)n2C | · | · | · | · | · | –
COc1cc(C(C)=O)ccc1OCC(=O)N1CCC(Cc2ccccc2)CC1 | ? | – | – | ? | – | –
CCOCCCNC(=O)c1cc2cc(Cl)ccc2nc1C | · | · | · | · | · | –
CCOc1ccc(-c2cn(-c3ccc(C)cc3)c(SCC(=O)Nc3ccc(C)cc3)n2)cc1 | ? | · | · | ? | · | –
CC(=O)Nc1ccc(CN2CCC3(Cc4ccccc4CN(C(C)=O)C3)C2)cc1 (stereo not drawn) | · | · | · | · | · | –[6.33 µM]
CC(CNC(=O)Cn1c(-c2cccs2)cc2ccccc21)c1ccccc1 (stereo not drawn) | 21µM | · | · | ? | · | –
S=C(c1ccc(-c2ccc(Cl)cc2)o1)N1CCCCC1 | ? | ? | -52 | ? | – | 16µM
Cc1oc(-c2ccccc2F)nc1CN1CCC(C(=O)NC2CCCc3ccccc32)CC1 (stereo not drawn) | 15µM | – | – | ? | – | –
COc1ccc(OCC(=O)NCC(c2ccc(OC)cc2)N2CCCCC2)cc1 (stereo not drawn) | – | – | – | – | – | –
SMILES | TDP1 cell CPT | HT1080-NT tox | IL1B secr inh | DT40 TDP1 no CPT | HT1080 IDH1KD tx | ALOX12 inh
Cc1cc(=O)oc2c(C)c(OCC(=O)N3CCN(C(=O)C4COc5ccccc5O4)CC3)ccc12 (stereo not drawn) | ? | – | – | 16µM | – | –
Cn1nc(C(=O)N2CCOCC2)cc1C(=O)Nc1cc(F)ccc1F | · | · | · | · | · | –
CC(C)C[C@H](NC(=O)c1nc[nH]c1C(=O)NCCCCCNC(=O)OC(C)(C)C)C(=O)OC(C)(C)C | ? | ? | – | 18µM | ? | –
O=C1COCC2(CN(c3ccc(C(F)(F)F)cn3)C2)CN1c1ccccc1F | · | · | · | · | · | –
COc1ccc(C(=O)Nc2noc3ccccc23)cc1 | – | · | · | – | · | –
CC(CCC(C)C(C)(C)C)[C@@H]1CC[C@H]2C3C[C@H](OS(O)(=S)=S)[C@H]4C[C@H](OS(O)(=S)=S)[C@@H](OS(O)(=S)=S)C[C@]4(C)[C@H]3CC[C@]12C (stereo partly drawn) (tested in a mixture with another compound) | ? | 9.2µM | -76 | ? | ? | ·
